# In all, about 1,300 compounds went through this assay and about 25 (2%) were called active. Another 9% or so got no clear call; they are omitted. The sample as a whole holds a higher share of actives than the screen did. Values without a mark were called inactive. Calls follow the shape of the dose curve; as a rule, active = well fitted activation curve with a large enough effect; inconclusive = small, poorly fitted or top-dose-only effect; inactive = flat fitted curve, though single readings scatter.
# Target: Glucagon-like peptide 1 receptor (Homo sapiens) (UniProt P43220)
# Experiment: qHTS of GLP-1 Receptor Agonists: Hit Validation; as to activation: % of control where 0% means no effect
# Settings: HEK293 GLP-1R, cAMP-response luciferase, 4-6 h; series mostly up to 46.1 µM; activation: at the top concentration
# Source text: The overall goal of this project was to develop a novel assay for discovering small molecule ligands for class B1 G protein-coupled receptors (GPCRs). Very few agonists (or inverse agonists) with generally weak activity for this entire group of physiologically important receptors are known to date. To establish proof-of-principle that this critical bottleneck can be overcome with a suitable screening approach, our studies focused on the class B1 receptor for glucagon-like peptide-1 (GLP-1R), a potential therapeutic target for diabetes and neurodegenerative disease. The assay was developed in a "mix and measure" format using a cell-based functional readout. Toward this goal, stably transfected HEK293 cell clones were established that co-express (i) a cAMP-responsive luciferase reporter gene, and (ii) GLP-1Rs that upon ligand interaction either stimulate (agonists) or inhibit (inverse agonists) luciferase activity. In different cell lines to be used for screening, expressed GLP-1Rs are specifically optimized for high sensitivity detection of either weak agonists (hypersensitive receptor) or inverse agonists (constitutively active receptor mutant). In addition, control cell lines were developed that express either the cAMP-responsive reporter gene without recombinant GLP-1Rs (enabling initial exclusion of GLP-1R independent effects of candidate probes), or the reporter gene together with wild type GLP-1Rs (for confirmation of probe activity at this receptor), or the reporter gene in combination with the constitutively active orphan receptor GPR119 (enabling initial exclusion of GLP-1R independent inhibitory effects of candidate inverse agonists). To that end, this assay was optimized for 1536-well format and screened against the MLSMR. NIH Molecular Libraries Probe Production Network [MLPCN] NIH Chemical Genomics Center [NCGC] Grant: NS064851 PI Name: Martin Beinborn, Tufts Medical Center
# In a white solid 1536-well plate, 6 uL of cells are dispensed in DMEM without phenol red, 10% Nu serum, and 1% pen-strep medium. The plates are then incubated for 12 hours at 37 deg C at 5% CO2 before 23 nL of compounds are added. After a 4-6 hr incubation at37 deg C and 5% CO2, 3 uL of detection reagent are added and after a 12 min incubation at RT, a luminescent read is obtained on the ViewLux.
# Potency is read from the fitted curve at half-maximal effect.
# Sequence of Glucagon-like peptide 1 receptor (Homo sapiens) (P43220 whole entry, looked up): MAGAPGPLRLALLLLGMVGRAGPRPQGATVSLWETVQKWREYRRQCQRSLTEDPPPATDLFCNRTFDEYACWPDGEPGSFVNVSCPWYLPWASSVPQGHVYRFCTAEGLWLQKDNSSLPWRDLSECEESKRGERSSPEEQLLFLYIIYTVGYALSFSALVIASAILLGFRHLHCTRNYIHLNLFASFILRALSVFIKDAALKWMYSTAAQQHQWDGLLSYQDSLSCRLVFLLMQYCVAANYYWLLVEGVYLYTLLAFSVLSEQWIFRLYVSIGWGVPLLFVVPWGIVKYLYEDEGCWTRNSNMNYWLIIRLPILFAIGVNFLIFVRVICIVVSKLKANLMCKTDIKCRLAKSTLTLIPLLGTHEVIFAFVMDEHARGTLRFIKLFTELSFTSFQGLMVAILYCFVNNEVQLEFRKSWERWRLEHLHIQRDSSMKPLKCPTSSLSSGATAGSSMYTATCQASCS
Structure (SMILES),Potency,activation [%]
C[C@@H]1CN([C@H](C)CO)C(=O)CCCn2cc(nn2)CO[C@H]1CN(C)C(=O)Oc1ccc2ccccc2c1,–,-0.911
N#Cc1c(/N=C/c2ccc(O)cc2O)sc2c1C1CCN2CC1,–,12.4
O=c1[nH]cnc2nc(-c3ccc(N(CCCl)CCCl)cc3)[nH]c12,–,17.1
CN1CCN=C(c2ccccc2)c2cc(Cl)ccc21,–,-0.229
CC(Cc1ccc(O)cc1)NCC(O)c1ccc(O)c(O)c1 (stereo not given),9.2 nM (active),–

# From PubChem BioAssay AID743262 (National Center for Advancing Translational Sciences (NCATS), 2014)
